Read-out in test [1]: Monokine induced gamma interferon (MIG), CXCL9 (gene 4283)
Briefly: BSK_SAg_MIG: BioMAP Diversity Plus: SAg Assay for Monokine induced gamma interferon (MIG) Biomarker Activity (AID 2283092). The following applies: primary human HUVEC with PBMC; actives raise or lower the signal. The method, boiled down: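 HUVEC plus human PBMC co-culture, chemicals dosed and MIG (CXCL9) quantified by ELISA at 24 h. Bidirectional curve fitting against DMSO as negative control and baseline, so both gain and loss of signal count as activity.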

Test [2] is described as follows: BSK_SAg_PBMCCytotoxicity: PBMC Cytotoxicity Assessment in the BioMAP Diversity Plus: SAg Assay (AID 2283093).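 For AC50: PBMC superantigen activated with SEB plus TSST-1 one hour after compound addition.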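 Note: PBMC viability measured as Alamar Blue reduction fluorescence at 546/580 nm; fitted both ways against DMSO so a hit may be loss or gain of signal.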 The following applies: primary human HUVEC with PBMC. The method, boiled down:
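Human umbilical vein endothelial cells co-cultured with PBMC; PBMC (75,000/well) pre-treated with compound 1 h, then activated with SEB and TSST-1 (20 ng/mL final each) for 90 h. Alamar Blue added 6 h, fluorescence 546/580 nm; bidirectional fit versus DMSO.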

Read-out in test [3]: Interleukin-8 (IL8), CXCL8 (gene 3576)
Briefly: BSK_SAg_IL8: BioMAP Diversity Plus: SAg Assay for Interleukin-8 (IL8) Biomarker Activity (AID 2283094). The following applies: primary human HUVEC with PBMC; actives raise or lower the signal. The method, boiled down: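 In this co-culture of human umbilical vein endothelium with peripheral blood mononuclear cells, IL-8 is assayed by ELISA at 24 h. DMSO serves as baseline for bidirectional curve fitting.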

Test [4] can be described thus: BSK_SAg_SRB: Viability Assessment in the BioMAP Diversity Plus: SAg Assay (AID 2283096).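 Note: cells read one day after compound addition; hits may be either gain or loss of signal compared with DMSO.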 The following applies: primary human HUVEC with PBMC. The method, boiled down: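 Endothelial/PBMC primary human co-culture; compound 24 h; fix 10% TCA, stain 0.1% SRB, A560; protein content as cytotoxicity proxy; bidirectional curve fit, DMSO = baseline.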
Test [5] in a line: BSK_SAg_Proliferation: Cell Proliferation Assessment in the BioMAP Diversity Plus: SAg Assay (AID 2283095).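 Note: relative cell number as total protein by SRB absorbance in sub-confluent culture.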 As to conditions: primary human HUVEC with PBMC. The method, boiled down: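 Readout is SRB-stained protein (560 nm) in a primary human HUVEC and PBMC co-culture; sub-confluent cultures are read at 96 h. Activity is fitted bidirectionally using DMSO as baseline.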
For test [6], the target named is human AKT serine/threonine Kinase 1 (AKT1), AKT1 (gene 207) (UniProt P31749). Briefly: NVS_ENZ_hAKT1: NovaScreen (NVS) Enzymatic Assay for human AKT serine/threonine Kinase 1 (AKT1) (AID 2283138; active = hit-call score of the fitted dose curve at least 0.9, where 1 is the maximum). The method, boiled down: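 Signal loss relative to DMSO, measured by fluorescence after electrophoretic separation of substrate and product, indicates inhibition of recombinant enzyme. Readings at 1 h; screening at 25 uM, follow-up curves up to 50 uM.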
human AKT serine/threonine Kinase 1 (AKT1), AKT1 (gene 207), sequence (P31749 whole entry, looked up): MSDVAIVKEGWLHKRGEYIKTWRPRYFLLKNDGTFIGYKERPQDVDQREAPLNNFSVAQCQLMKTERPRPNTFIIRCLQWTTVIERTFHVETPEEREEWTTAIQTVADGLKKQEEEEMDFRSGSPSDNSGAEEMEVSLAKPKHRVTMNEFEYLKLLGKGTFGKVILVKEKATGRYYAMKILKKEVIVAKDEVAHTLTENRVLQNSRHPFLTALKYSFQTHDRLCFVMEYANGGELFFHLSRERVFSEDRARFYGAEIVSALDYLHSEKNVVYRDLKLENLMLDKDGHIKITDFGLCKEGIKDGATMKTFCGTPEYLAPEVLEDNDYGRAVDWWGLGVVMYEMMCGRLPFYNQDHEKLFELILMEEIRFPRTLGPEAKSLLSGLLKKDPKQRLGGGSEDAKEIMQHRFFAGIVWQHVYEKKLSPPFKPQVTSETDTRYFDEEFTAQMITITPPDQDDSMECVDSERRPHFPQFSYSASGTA

The target of test [7] is human CYP2D6, CYP2D6 (gene 1565) (UniProt P10635). Briefly: NVS_ADME_hCYP2D6: NovaScreen (NVS) CYP450-related Enzyme Activity (ADME) Assay for human CYP2D6 (AID 2283107; active = hit-call score of the fitted dose curve at least 0.9, where 1 is the maximum). The method, boiled down: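 Cell-free assay using recombinant human CYP2D6 expressed in insect cells, with a fluorogenic substrate read after 1 h. Primary screen in duplicate at 10 uM; actives followed up in concentration series. Loss of signal fitted relative to acetonitrile.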
human CYP2D6, CYP2D6 (gene 1565), sequence (P10635 whole entry, looked up): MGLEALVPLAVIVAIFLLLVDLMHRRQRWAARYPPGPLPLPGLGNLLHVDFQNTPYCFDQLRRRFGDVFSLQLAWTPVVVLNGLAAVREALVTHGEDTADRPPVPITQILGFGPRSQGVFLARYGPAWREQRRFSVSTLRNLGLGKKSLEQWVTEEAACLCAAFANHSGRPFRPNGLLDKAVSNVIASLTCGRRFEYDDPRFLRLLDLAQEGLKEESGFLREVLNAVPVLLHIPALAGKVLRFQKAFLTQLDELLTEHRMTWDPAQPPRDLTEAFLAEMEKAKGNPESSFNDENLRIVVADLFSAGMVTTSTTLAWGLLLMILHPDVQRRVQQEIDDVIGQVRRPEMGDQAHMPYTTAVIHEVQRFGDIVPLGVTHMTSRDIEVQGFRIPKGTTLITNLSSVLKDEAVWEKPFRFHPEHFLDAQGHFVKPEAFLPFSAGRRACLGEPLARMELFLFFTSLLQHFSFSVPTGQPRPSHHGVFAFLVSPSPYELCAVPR

Test [8] addresses human CYP2C9, CYP2C9 (gene 1559) (UniProt P11712). The test can be described thus: NVS_ADME_hCYP2C9: NovaScreen (NVS) CYP450-related Enzyme Activity (ADME) Assay for human CYP2C9 (AID 2283108; active = hit-call score of the fitted dose curve at least 0.9, where 1 is the maximum). The method, boiled down:
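Cell-free assay of recombinant human CYP2C9 produced in Sf9 cells, with enzyme activity read by fluorescence intensity 0.75 h after compound addition. Loss of signal versus an acetonitrile negative control indicates inhibition. Primary screen used 10 uM in duplicate; actives were retested in concentration series.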

Test [9] addresses human CYP19A1, CYP19A1 (gene 1588) (UniProt P11511). The test can be described thus: NVS_ADME_hCYP19A1: NovaScreen (NVS) CYP450-related Enzyme Activity (ADME) Assay for human CYP19A1 (AID 2283098; active = hit-call score of the fitted dose curve at least 0.9, where 1 is the maximum;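 for AC50: potency for inhibitors seen as loss of fluorescent enzyme signal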). The gist of the method: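 Cell-free enzyme assay with recombinant protein and a specific fluorogenic substrate, read by fluorescence intensity 0.5 h after dosing. Primary screen ran in duplicate at 10 uM; actives were retested in concentration series. Loss of signal versus acetonitrile baseline.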

Test [10] has as its target human CYP1A1, CYP1A1 (gene 1543) (UniProt P04798). The test can be described thus: NVS_ADME_hCYP1A1: NovaScreen (NVS) CYP450-related Enzyme Activity (ADME) Assay for human CYP1A1 (AID 2283100; active = hit-call score of the fitted dose curve at least 0.9, where 1 is the maximum). The method, boiled down: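 Recombinant CYP1A1 with a fluorogenic substrate, cell-free, read 1 h after dosing; acetonitrile as negative control. Single-concentration screen at 10 uM in duplicate, then concentration-response up to 20 uM for chemicals meeting ~30% inhibition threshold.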

Test [11] deals with human CYP2B6, CYP2B6 (gene 1555) (UniProt P20813). The test can be described thus: NVS_ADME_hCYP2B6: NovaScreen (NVS) CYP450-related Enzyme Activity (ADME) Assay for human CYP2B6 (AID 2283101; active = hit-call score of the fitted dose curve at least 0.9, where 1 is the maximum). The method, boiled down: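 Recombinant human CYP2B6 with fluorogenic substrate, read by fluorescence intensity 1 h after dosing. Primary screen in duplicate at 10 uM, actives followed in concentration series; signal loss relative to acetonitrile control.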
human CYP2B6, CYP2B6 (gene 1555), sequence (P20813 whole entry, looked up): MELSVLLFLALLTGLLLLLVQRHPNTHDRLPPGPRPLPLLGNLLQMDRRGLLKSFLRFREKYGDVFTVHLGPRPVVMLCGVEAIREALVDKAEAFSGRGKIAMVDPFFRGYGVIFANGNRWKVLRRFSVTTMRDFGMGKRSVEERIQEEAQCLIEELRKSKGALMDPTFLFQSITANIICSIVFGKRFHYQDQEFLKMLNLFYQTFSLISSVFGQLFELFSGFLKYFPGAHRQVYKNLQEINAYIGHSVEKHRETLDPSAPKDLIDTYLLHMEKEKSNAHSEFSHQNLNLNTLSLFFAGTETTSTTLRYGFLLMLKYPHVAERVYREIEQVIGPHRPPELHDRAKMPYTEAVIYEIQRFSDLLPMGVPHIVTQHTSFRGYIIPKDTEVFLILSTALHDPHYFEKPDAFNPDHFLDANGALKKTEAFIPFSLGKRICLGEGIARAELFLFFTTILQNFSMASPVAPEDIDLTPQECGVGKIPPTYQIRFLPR

The target in test [12] is human Caspase 5 (CASP5), CASP5 (gene 838) (UniProt P51878). Briefly: NVS_ENZ_hCASP5: NovaScreen (NVS) Enzymatic Assay for human Caspase 5 (CASP5) (AID 2283137; active = hit-call score of the fitted dose curve at least 0.9, where 1 is the maximum). The method, boiled down:
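Cell-free protease assay with bacterially expressed CASP5 and a fluorescent substrate, measured at 2 h. Values fitted relative to DMSO as baseline, from concentration-response series topping at 50 uM.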

Records with an inconclusive call do not appear. The source holds several records for some structures; these can differ, active in one and inactive in another. Calls of active or inactive are those of the source. Rule for the calls, unless noted: active = hit-call score of the fitted dose curve at least 0.9, where 1 is the maximum; inactive = score below 0.9.

human CYP19A1, CYP19A1 (gene 1588), sequence (P11511 whole entry, looked up): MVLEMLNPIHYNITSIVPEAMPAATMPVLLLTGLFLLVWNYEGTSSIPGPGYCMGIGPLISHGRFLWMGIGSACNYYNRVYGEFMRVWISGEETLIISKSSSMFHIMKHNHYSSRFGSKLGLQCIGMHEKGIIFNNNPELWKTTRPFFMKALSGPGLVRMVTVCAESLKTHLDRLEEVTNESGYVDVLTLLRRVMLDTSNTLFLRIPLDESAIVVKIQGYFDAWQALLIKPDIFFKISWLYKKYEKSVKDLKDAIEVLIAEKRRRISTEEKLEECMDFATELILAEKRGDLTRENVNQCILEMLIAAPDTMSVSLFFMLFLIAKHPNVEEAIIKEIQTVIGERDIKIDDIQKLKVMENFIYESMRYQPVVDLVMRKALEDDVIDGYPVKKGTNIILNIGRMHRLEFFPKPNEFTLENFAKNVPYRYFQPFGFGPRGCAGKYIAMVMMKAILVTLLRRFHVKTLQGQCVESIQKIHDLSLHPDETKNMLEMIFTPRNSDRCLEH
human CYP1A1, CYP1A1 (gene 1543), sequence (P04798 whole entry, looked up): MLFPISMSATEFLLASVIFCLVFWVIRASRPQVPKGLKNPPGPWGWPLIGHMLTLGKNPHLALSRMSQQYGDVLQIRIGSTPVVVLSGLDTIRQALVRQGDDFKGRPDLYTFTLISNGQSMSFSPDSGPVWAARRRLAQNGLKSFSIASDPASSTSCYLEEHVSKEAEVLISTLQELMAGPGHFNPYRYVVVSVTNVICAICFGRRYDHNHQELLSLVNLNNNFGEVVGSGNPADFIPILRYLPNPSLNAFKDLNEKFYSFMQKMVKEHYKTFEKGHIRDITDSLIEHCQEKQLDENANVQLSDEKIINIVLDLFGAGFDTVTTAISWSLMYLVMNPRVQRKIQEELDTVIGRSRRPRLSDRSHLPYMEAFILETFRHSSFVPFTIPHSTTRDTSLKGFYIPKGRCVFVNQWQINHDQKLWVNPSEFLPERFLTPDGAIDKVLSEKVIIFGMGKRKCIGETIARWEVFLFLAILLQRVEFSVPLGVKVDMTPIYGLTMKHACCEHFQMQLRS
human CYP2C9, CYP2C9 (gene 1559), sequence (P11712 whole entry, looked up): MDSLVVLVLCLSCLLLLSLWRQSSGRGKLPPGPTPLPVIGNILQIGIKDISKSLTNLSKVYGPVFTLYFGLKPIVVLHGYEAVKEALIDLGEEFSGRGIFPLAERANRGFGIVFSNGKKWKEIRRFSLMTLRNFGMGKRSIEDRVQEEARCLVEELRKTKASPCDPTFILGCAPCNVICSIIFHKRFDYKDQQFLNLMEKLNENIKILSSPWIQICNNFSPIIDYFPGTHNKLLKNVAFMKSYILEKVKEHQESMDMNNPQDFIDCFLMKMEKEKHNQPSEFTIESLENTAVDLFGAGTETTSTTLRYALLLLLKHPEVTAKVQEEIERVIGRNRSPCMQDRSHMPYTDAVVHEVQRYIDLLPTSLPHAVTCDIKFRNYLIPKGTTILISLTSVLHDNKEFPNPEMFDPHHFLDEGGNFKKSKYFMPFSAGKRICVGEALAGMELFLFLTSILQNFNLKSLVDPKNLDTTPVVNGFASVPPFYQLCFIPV
human Caspase 5 (CASP5), CASP5 (gene 838), sequence (P51878 whole entry, looked up): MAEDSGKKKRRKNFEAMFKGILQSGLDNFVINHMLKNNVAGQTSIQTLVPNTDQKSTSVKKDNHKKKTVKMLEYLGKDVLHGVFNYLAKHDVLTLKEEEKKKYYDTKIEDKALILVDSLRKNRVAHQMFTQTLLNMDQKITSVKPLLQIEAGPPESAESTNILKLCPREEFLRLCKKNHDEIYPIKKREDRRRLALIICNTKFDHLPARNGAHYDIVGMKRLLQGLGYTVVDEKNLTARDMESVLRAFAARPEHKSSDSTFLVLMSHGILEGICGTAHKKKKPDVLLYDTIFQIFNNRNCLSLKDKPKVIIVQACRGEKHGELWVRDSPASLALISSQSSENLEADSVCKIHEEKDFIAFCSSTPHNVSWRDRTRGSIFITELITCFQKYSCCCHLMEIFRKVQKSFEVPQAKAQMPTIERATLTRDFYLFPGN

In the case of `CCCCCCCCN(C)CCCCCCCC`, the outcome in test [1], in [2], in test [3] and in test [4] was inactive.

For `C[C@]12CC[C@@H]3c4ccc(O)cc4CC[C@H]3[C@@H]1CCC2=O`, the result in test [1], in test [2], in test [3] and in test [4] was inactive.

By AC50 is commonly meant the midpoint of the concentration-response curve, whichever way the signal moves. On to `CO[C@H]1/C=C/O[C@@]2(C)Oc3c(C)c(O)c4c(O)c(c(/C=N/N5CCN(C)CC5)c(O)c4c3C2=O)NC(=O)/C(C)=C\C=C\[C@H](C)[C@H](O)[C@@H](C)[C@@H](O)[C@@H](C)[C@H](OC(C)=O)[C@@H]1C`, for which the outcome in [1] and in test [3] was inactive. Also, the AC50 in test [2] was 9.8 µM (active); in test [5], 17.6 µM (active); in [6], 25.1 µM (active).

As to `Cc1occc1C(=O)Nc1ccc(C(=O)N2CCC(F)(F)/C(=C\C(=O)N3CCC(N4CCCCC4)CC3)c3ccccc32)cc1`, the result in test [2], in test [3], in test [5] and in test [4] was inactive. Further, the half-maximal activity concentration (AC50) in test [7] is 1.77 µM (active).

Consider `c1ccc(C[n+]2cccc3ccccc32)cc1`, for which the result in test [1], in test [2], in test [3] and in [4] was inactive. Also, the AC50 in test [7] is 7.84 µM (active).

In the case of `CC(C)(c1cc(Br)c(O)c(Br)c1)c1cc(Br)c(O)c(Br)c1`, the AC50 in test [1] is 36.1 µM (active); in test [2], 33.3 µM (active); in test [3] it was 30.4 µM (active); in [4], 29.4 µM (active); in [8] it was 2.93 µM (active).

Regarding `O=C(O)Cc1cc(I)c(Oc2ccc(O)c(I)c2)c(I)c1`, the result in test [1], in test [2], in [3] and in test [9] was inactive.

For the compound `CCCCCCCCCCCC[N+](C)(C)C`, the AC50 in [1] was 29.4 µM (active); in [2], 20 µM (active); in test [4] it was 25.8 µM (active); in test [7], 7.58 µM (active).

As for `O=C1CCC(C2CCCCC2)CC1`, the outcome in test [1], in test [2], in test [3] and in test [9] was inactive. Also, in test [9], the AC50 is 11.6 µM (active).

Take `CCN(Cc1cccnc1)C(=O)c1cccc(Cl)c1[C@]1(C)C(=O)N(Cc2ccc(OC)cc2OC)c2ccc(Cl)cc21`: the result in test [1], in [2], in test [10], in test [11], in test [7] and in test [12] was inactive. The figures for the half-maximal activity concentration (AC50) in [3] and in test [8] were 3.93 µM (active) and 2.28 µM (active), respectively.

On to `O=c1[nH]sc2ccccc12`, for which the AC50 is 28.8 µM (active) in test [1]; 3.66 µM (active) in test [2]; 23.2 µM (active) in test [3]; 0.77 µM (active) in test [5]; 5.11 µM (active) in [10]; 0.721 µM (active) in [11].

`O=C1O[C@H]([C@@H](O)CO)C(O)=C1O`: the outcome in test [1], in test [2], in test [3] and in test [4] was inactive.
